# Bioassay records from PubChem.
# Pf Dd2 growth: inhibitors of Plasmodium falciparum Dd2 growth | P. falciparum Dd2 growth, SYBR Green, 72 h | Potency, µM (top dose mostly 28.9 µM), inactives show at the highest dose activity, negative = inhibition, hits mostly inhibitors | 120,000 compounds, 4.3% hits | AID 1347417; active = well fitted inhibition curve with a large enough effect;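 also: plate controls were DMSO vehicle for no effect and reference drug for full effect; nearly all actives have a fitted effect of over 65% in size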
#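 Readout: SYBR Green fluorescence, 485 nm excitation, 535 nm emission, after ~16 h lysis at 37C. Before that, Dd2-infected red cells (2.5% hematocrit) grew 72 h with compound, 29 uM top final concentration.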
# An asterisk follows results filed as active; i = inactive; ! = not active in a repeat; [ ] = another dose, or the depositor's remark. This excerpt belongs to a sample that is enriched for hits. Potency is read from the fitted curve at half-maximal effect.
SMILES,Pf Dd2 growth
CC(=O)N[C@@H]1CN(C(=O)c2[nH]c3c(C)ccc(C)c3c2C)C[C@H]1C(C)C,-25.5%
CCOc1ccccc1C(=O)N1[C@@H]2CC[C@H]1CC(NC(=O)c1ccc(F)cc1)C2 (stereo partly specified),-22.8%
Cn1cc(CN2CCOC[C@H](Oc3cnccn3)C2)cn1,-0.3%[44.1 µM]
CN1CCC2(C1)CN(Cc1ccccc1)c1ccc(C(=O)NCc3cccs3)cc12 (stereo unspecified),7.08µM*
Cc1ccccc1C(=O)N1CC(c2nnc(-c3ccncc3)o2)C2(CCOCC2)C1 (stereo unspecified),8.2%
COc1ccc(CCNC(=O)c2c(C)noc2-c2ccccc2OC)cc1,i
CCOC(=O)c1ccc(NC(=O)c2oc(=O)c3ccccc3c2-c2ccccc2)cc1,24.0%
COc1cccc(Nc2ccc3c(n2)C(C)(C(=O)NC(C)C)CN(C)C3)c1 (stereo unspecified),2.51µM*
Cc1noc(-c2cn(C3CCN(C(=O)c4cccc(Br)c4)CC3)nn2)n1,-23.2%
COc1ccc(Cn2c(CCC(=O)Nc3cc(C)cc(C)c3)nc3cccnc32)cc1,-20.5%
CCCN(CC1CCOC1)S(=O)(=O)c1cc(F)ccc1OC (stereo unspecified),i[5.79 µM]
CCc1ccccc1NC(=O)c1sc(-n2nc(C)c(Cc3ccc4c(c3)OCO4)c2C)nc1C,3.98µM*
CCn1cc(S(=O)(=O)N2CCC3(CCCN(CC4CC4)C3=O)C2)cn1 (stereo unspecified),-6.0%
COCC(=O)N1CCCC(C(=O)NCCNc2ncccc2C)C1 (stereo unspecified),10.6%
CN(C)S(=O)(=O)N1CCN(C(=O)Cn2nc3c(cc2=O)CCCC3)CC1,6.4%
COc1cc(NC(=O)c2cc3c(N4CCSCC4)nc(C)cn3n2)cc(OC)c1OC,i
Cc1cc(S(=O)(=O)N2CCC(N(C(=O)C3CC3)C3CCOCC3)CC2)ccc1Cl,i
Cc1cnc(-c2ccncc2)n1CCNC(=O)CCC1CCCC1,-2.1%
O=C(Nc1ccc(F)cc1Cl)C1CCN(c2ncnc3c2nc2n3CCCCC2)CC1,2.82µM*
Cc1cc(Cn2cc3c4c(cccc42)[C@H](CC(C)C)N[C@H](C(=O)NCc2nccs2)C3)no1,-7.1%
Cc1ccc(C(=O)N2CCc3[nH]nc(C(=O)NCCCc4ccccc4)c3C2)cc1,i
CCOc1ccc(NCc2cccn2-c2nnc(N3CCC(C(=O)NCc4cccc(OC)c4)CC3)s2)cc1,i
Cc1ccc(CSc2nc3ccncc3n2Cc2nc(-c3ccccc3C)oc2C)cc1,11.5%
Cc1ccc2c(c1)-c1c(c(C(=O)N3CCN(c4cc(Cl)ccc4C)CC3)nn1C)CS2,10µM*
COCCn1cnnc1CN(C)C(=O)c1ccc2nc(C)cn2c1,7.5%
SMILES,Pf Dd2 growth
CC(C)CC(=O)NC1CCCc2c1[nH]c1c(Cl)cccc21 (stereo unspecified),-22.4%
COc1ccc(C2(C(=O)N3CCC(F)CC3)CCOCC2)cc1,12.6%
CCOc1ccc(Nc2c(S(=O)(=O)c3ccc(C)cc3)cnc3ccccc23)cc1,-13.6%
O=C([C@@H]1C[C@H](Oc2ccccc2)CN1C(=O)c1ccncc1)N1CCCC1,-14.1%
CCN1CC2(CCN(Cc3cnn(-c4ccc(F)cc4)c3)CC2)CC1=O,-10.4%
Cc1ccccc1C(=O)Nc1cccc(NC(=O)c2ccc(C(C)(C)C)cc2)c1,12.6µM*
CCc1noc(-c2cn(C3CCN(C(=O)c4ccsc4)CC3)nn2)n1,i
CCc1ccc(-c2nn(CC(=O)Nc3ccccc3)c3c2cnc2ccc(F)cc23)cc1,10.4%
CC(C)CC(=O)N1C[C@@H](Oc2ccccc2)C[C@H]1C(=O)N1CCCC1,-0.6%
Cc1noc(C)c1S(=O)(=O)N1CCCCCCNC(=O)CC1,3.5%
Cc1ccc(CNC(=O)CN2C(=O)C(c3ccccc3)=NC23CCCCCC3)cc1,i
COc1cccc(-c2ccc(CN3CCCC(c4nc5ccc(C)cc5c(=O)[nH]4)C3)cc2)c1 (stereo unspecified),7.94µM*!
COc1cccc(NC(=O)NC[C@@H]2C=C(C)[C@H](CC(=O)N3CCOCC3)C[C@H]2C(C)C)c1,-19.9%
CO[C@H]1C(=O)N(C(C)C)[C@H]1C1CCN(C(=O)Nc2ccccc2F)CC1,-16.1%
COc1ccc(CCN2C(=O)c3[nH]nc(-c4ccccc4O)c3C2c2cccc(OC)c2)cc1 (stereo unspecified),10µM*
Cc1cccc(NC(=O)Cn2c(N3CCCCC3)nc(C)c(C)c2=O)c1,i
Cc1sc2cc(C(=O)NCCN3CCOCC3)[nH]c2c1CN1CCCCC1,i
COCCN1C(=O)c2ccccc2C(C(=O)Nc2nnc(COC)s2)C12CCCCC2 (stereo unspecified),-26.0%
Cc1ccc(Nc2c(-c3cccnc3)nc3ccc(C)cn23)cc1,-11.6%
Cc1oc(C(O)c2cncnc2)nc1C(=O)Nc1cccc([S+](C)(=O)[O-])c1 (stereo unspecified),-8.4%[44.1 µM]
c1ccc(C2=NOC3(CCN(CC4CC4)CC3)C2)cc1,-28.4%[44.1 µM]
O=C(c1ccc(Cl)s1)N1CCC(n2cc(-c3nc(-c4ccccc4)no3)nn2)CC1,-0.6%
O=C(N[C@@H]1CN(Cc2ccc(Cl)c(F)c2)C[C@H]1CO)C1CCC1,-27.0%
NCC(=O)N1Cc2ccccc2CC2(CCN(CC3CCNC3)C2)C1 (stereo unspecified),14.7%
C#CCNC(=O)C[C@@H]1C[C@@H](C(C)C)[C@H](CNC(=O)c2ccccn2)C=C1C,-9.7%[44.1 µM]
SMILES,Pf Dd2 growth
CC(C)CCN1CCC2(CC1)CC(c1cccnc1)=NO2,-13.5%[44.1 µM]
COCCC1(C(=O)O)CCCN(CCS(C)(=O)=O)C1 (stereo unspecified),-12.6%
COc1ccc(-c2cc3c(nc2-c2ccccc2)nc(C(=O)NCCN(C)C)n3C)cn1,7.08µM*
Cc1nnc2n1CCC(NC(=O)CCc1c[nH]c3ccccc13)CC2 (stereo unspecified),35.8%
CCC(C(=O)Nc1cc(F)ccc1F)n1nc(C)c2c(C)n(-c3ccc(C)cc3)nc2c1=O (stereo unspecified),0.5%
Cc1ccc(NS(=O)(=O)c2ccc3c(c2)NC(=O)CCS3)cc1C,10µM*
COc1ccc(C(=O)N2CCCCCNC(=O)[C@@H]3CCC[C@@H]32)cc1F,6.6%
CC(=O)c1ccc(NC(=O)c2sc3nc4c(cc3c2N)N2CCC4CC2)cc1,-14.6%
O=C(Cc1ccccc1)Nc1sc2c(c1C(=O)Nc1ccccc1Cl)CCCC2,12.6%
CN(Cc1cccnc1)c1nc2c(c(=O)[nH]1)CCN(Cc1ccc(F)cc1)CC2,19.7%[5.79 µM]
Cc1ccc(C(=O)N2C[C@@H](COCC(N)=O)[C@H](c3ccncc3)C2)cc1,4.6%
CCOC(=O)C1CCN(C(=O)c2nn(-c3ccc(OC)c(Cl)c3)c(=O)c3c2c2ccccc2n3C)CC1,11.2µM*
COCC(=O)N1CCn2c(nn(-c3ccc(F)cc3)c2=O)C1,-10.2%[44.1 µM]
Fc1cccc(-c2nnn3c2nc(NCCc2ccccc2)c2ccccc23)c1,19.2%
O=C1NCCCCCCN(C(=O)Nc2ccccc2F)[C@H]2C[C@H](c3nc(-c4cccnc4)no3)C[C@@H]12,-7.1%
COc1cncc([C@@H](NC(=O)c2cccc(-n3cccn3)c2)C2CC(O)C2)c1 (stereo partly specified),4.9%
COc1cccc(CN2Cc3cc(NC(=O)Cc4ccccc4)ccc3OCC2=O)c1,-13.3%
COc1ccc(CCNC(=O)c2cccc(Nc3nc4ccccc4nc3-n3nc(C)cc3C)c2)cc1OC,-14.1%
CCOC(=O)c1c(NC(=O)c2ccc(S(=O)(=O)N3CCC(C)CC3)cc2)sc2c1CCN(C)C2,8.91µM*
COc1cc(NC(=O)c2ccc3c(c2)N(C)C2CCCCCN2C3=O)cc(OC)c1OC (stereo unspecified),-3.3%
Cc1noc(C2CC3(CCN(C(=O)CCC4CCCC4)CC3)CN2C)n1 (stereo unspecified),4.47µM*
